The nature of experiment [1]: stimulators of nuclear beta-catenin in C2C12, primary screen, imaging, WNT3A-conditioned medium, mouse C2C12, NPC library (AID 1117326; in the data active means nuclear beta-catenin stimulation mostly above about 4.2%, no sharp cut-off; inactive means mostly below about 10%). The settings on record: stronger effect = higher value.
Experiment [2] in a line: stimulators of insulin release from INS-1E, primary screen, cell-based, 5 mM glucose, NPC library (AID 1117329;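 active means compound raises insulin release from rat beta cells at 5 mM glucose, no numeric limit stated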). The settings on record: rat INS-1E insulin secretion, at 10 µM, stronger effect = higher value.
Experiment [3] in a line: growth inhibition of GSK3B-pretreated HCT116 cells – cell-based, CellTiter-Glo, 0.2 to 20 µM (AID 1117336;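 active means compounds lowering colon cancer cell viability after pretreatment blocking the GSK3B kinase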). The following applies: HCT116 viability after GSK3B inhibitor, at 20 µM, stronger effect = higher value. (Cellular ATP, detected with luciferase, serves as a proxy for viable cell number.)
Experiment [4] is described as follows: inhibition of endothelial tube formation, primary screen, imaging, VEGF stimulated, CD31 staining, tube area, NPC library (AID 1117340;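 active means compound that reduces growth-factor-driven endothelial tube area in a mixed cell culture, no cutoff stated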). The settings on record: VEGF-stimulated ADSC/ECFC co-culture, at 10 µM, stronger effect = higher value.
Experiment [5] can be described thus: glucagon-like peptide 1 release enhancers, primary assay, NCI-H716 cell line, NPC library (AID 1117341;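 active means compound raises GLP1 secretion from the human gut endocrine cells, with no numeric limit stated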). The following applies: NCI-H716 cells, at 10 µM, stronger effect = higher value.
Experiment [6] in a line: HCT116 colon cancer cell growth inhibition, primary screen, CellTiter-Glo luminescence, NPC library (AID 1117342;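 active means compounds that lower survival of HCT116 colon cancer cells in the luminescence readout, no numeric limit stated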). The settings on record: at 20 µM (top of the series).
Experiment [7] is described as follows: CellTiter-Glo luminescent readout of SW480 viability loss, NPC library primary (AID 1117343;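 active means compounds that lower viability of the colon cancer cells in the luminescence readout, with no numeric limit stated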). The following applies: CellTiter-Glo luminescence; at 20 µM (top of the series).
Experiment [8] in a line: decreased DLD-1 cellular survival, CellTiter-Glo luminescent readout, NPC compound collection, primary HTS (AID 1117346;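 active means compounds that lower survival of DLD-1 colon cancer cells in the luminescence readout, no cutoff given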). The following applies: DLD-1 viability, CellTiter-Glo luminescence; at 20 µM (top of the series).
In experiment [9] the target is 6-phosphogluconate dehydrogenase, decarboxylating (Homo sapiens) (UniProt P52209). The experiment is described as follows: 6PGD enzyme inhibitors, primary screen, biochemical, human, recombinant enzyme, NADPH absorbance (AID 1159550;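 active means at least 20% inhibition of 6-phosphogluconate dehydrogenase activity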). The settings on record: recombinant 6PGD, NADPH absorbance 341 nm; at 10 µM; stronger effect = higher value.
Experiment [10] can be described thus: sensitizers of A549 cells to miR-34 induction, primary screen, imaging, A549 dox-inducible miR-34, nuclei and caspase counts (AID 1347080;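 active means compounds whose cell count with miR-34 switched on is under 0.7 times the count with it off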). The settings on record: A549 miR-34 inducible, Hoechst nuclei count, 48 h.
Experiment [11] in a line: survival rescue of mitochondrial mutant cells in low glucose, primary screen, MELAS cybrids, Rieske KO mouse fibroblasts, CellTiter-Glo (AID 1508586;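 active means mean z-score across replicates of 1.96 or higher in either the MELAS or the Rieske mutant cell line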;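 further: z relative to plate mean and SD of compound and empty wells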).
Experiment [12] concerns the target NAD(+) hydrolase SARM1 (Homo sapiens) (UniProt Q6SZW1). The experiment is described as follows: SARM1 TIR NADase inhibitors, cell lysate, NAD-Glo luminescence (AID 1508614;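 active means compound whose remaining NAD level is above about 45 nM, limit read from the data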). The settings on record: SAM-TIR HEK293T lysate NADase, at 1 µM, stronger effect = higher value.
The target of experiment [13] is Mitogen-activated protein kinase 7 (Homo sapiens) (UniProt Q13164). Kind of experiment: ERK5 transactivation activators in reporter cells, primary screen, cell-based, HTS (AID 1508626;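 active means luciferase signal above three times the same-plate solvent-only control wells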;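 further: luciferase driven by Gal4-ERK5 fusion binding five Gal4 sites before minimal TATA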). The following applies: HeLa Gal4-ERK5 transactivation, 18 h, at 5 µM, stronger effect = higher value.
A further experiment deals with F380Y. Kind of experiment: modulators of BK channel variants, profiling panel, selectivity assay, cell-based, U2OS BacMam, thallium flux, beta subunits (AID 1259406).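 Further: initial slope of Thallos dye fluorescence rise after thallium is added; log ratio against the mean of 0.3% DMSO vehicle wells on the same plate.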 The following applies: at 30 µM.
The subject of another experiment is F380Y/beta2Delta. The description is as above. The settings on record: at 30 µM.
For experiment [14], the target named is Calcium-activated potassium channel subunit alpha-1 (Homo sapiens) + Leucine-rich repeat-containing protein 26 (Homo sapiens) (UniProt Q12791+Q2I0M4). The description is as above. The following applies: F380Y/Slo1WT/gamma1, at 30 µM.
In a further experiment the test system is R275C. The description is as above. The following applies: at 30 µM.
Another experiment concerns R275C/beta1. The experiment is described as above. The settings on record: at 30 µM.
Another experiment deals with R275C/beta2Delta. The description is as above. The following applies: at 30 µM.
[15] abbreviates: stronger effect = lower value, cell number ratio, induced over uninduced.
Setting [16] is: measured here: relative caspase fold change +Dox/-Dox.
The mark [17] stands for this setting: measured here: total cells with miR-34 induction, stronger effect = lower value.
[18] abbreviates: measured here: total cells without miR-34 induction.
Where [19] appears, read: MELAS cybrid survival, CellTiter-Glo 48 h, stronger effect = higher value.
Setting [20] is: Rieske KO mouse fibroblast survival, CellTiter-Glo 72 h.

Here are results for three molecules from PubChem BioAssay.

SMILES strings stand for the structures. “And” between values parts separate entries of the source, which are not always exact repeats. Equal entries are not always repeated. The source made the active and inactive calls.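 How the source made its calls, unless noted: active means thallium flux through the channel raised or lowered by more than 3 SD from vehicle-only wells, actives on both sides; inactive means the rest.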

Chain of 6-phosphogluconate dehydrogenase, decarboxylating (Homo sapiens) (P52209 whole entry, looked up): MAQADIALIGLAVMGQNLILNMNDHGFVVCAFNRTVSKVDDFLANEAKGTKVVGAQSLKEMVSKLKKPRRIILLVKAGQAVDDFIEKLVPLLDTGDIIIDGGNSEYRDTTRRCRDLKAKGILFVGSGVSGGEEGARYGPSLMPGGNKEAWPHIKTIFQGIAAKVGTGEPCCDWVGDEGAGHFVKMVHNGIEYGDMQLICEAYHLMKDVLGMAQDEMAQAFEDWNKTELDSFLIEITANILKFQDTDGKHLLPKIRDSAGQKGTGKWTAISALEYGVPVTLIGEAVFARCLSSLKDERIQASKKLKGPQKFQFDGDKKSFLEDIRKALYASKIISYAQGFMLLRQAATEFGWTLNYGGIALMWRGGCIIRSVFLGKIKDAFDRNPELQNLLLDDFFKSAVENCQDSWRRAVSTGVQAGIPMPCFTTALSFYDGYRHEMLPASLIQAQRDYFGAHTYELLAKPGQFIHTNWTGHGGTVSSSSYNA
Chain of Calcium-activated potassium channel subunit alpha-1 (Homo sapiens) + Leucine-rich repeat-containing protein 26 (Homo sapiens) (Q2I0M4 whole entry, looked up, one chain of several): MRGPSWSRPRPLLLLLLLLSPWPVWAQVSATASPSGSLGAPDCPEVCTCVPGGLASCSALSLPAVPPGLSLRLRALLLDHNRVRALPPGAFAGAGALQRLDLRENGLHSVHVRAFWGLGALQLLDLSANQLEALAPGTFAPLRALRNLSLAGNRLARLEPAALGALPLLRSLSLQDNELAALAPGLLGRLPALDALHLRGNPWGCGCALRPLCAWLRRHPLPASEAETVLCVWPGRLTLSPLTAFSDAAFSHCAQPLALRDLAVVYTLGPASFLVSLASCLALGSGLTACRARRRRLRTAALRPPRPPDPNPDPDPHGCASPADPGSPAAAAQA
Chain of Mitogen-activated protein kinase 7 (Homo sapiens) (Q13164 whole entry, looked up, the tested form may be a part): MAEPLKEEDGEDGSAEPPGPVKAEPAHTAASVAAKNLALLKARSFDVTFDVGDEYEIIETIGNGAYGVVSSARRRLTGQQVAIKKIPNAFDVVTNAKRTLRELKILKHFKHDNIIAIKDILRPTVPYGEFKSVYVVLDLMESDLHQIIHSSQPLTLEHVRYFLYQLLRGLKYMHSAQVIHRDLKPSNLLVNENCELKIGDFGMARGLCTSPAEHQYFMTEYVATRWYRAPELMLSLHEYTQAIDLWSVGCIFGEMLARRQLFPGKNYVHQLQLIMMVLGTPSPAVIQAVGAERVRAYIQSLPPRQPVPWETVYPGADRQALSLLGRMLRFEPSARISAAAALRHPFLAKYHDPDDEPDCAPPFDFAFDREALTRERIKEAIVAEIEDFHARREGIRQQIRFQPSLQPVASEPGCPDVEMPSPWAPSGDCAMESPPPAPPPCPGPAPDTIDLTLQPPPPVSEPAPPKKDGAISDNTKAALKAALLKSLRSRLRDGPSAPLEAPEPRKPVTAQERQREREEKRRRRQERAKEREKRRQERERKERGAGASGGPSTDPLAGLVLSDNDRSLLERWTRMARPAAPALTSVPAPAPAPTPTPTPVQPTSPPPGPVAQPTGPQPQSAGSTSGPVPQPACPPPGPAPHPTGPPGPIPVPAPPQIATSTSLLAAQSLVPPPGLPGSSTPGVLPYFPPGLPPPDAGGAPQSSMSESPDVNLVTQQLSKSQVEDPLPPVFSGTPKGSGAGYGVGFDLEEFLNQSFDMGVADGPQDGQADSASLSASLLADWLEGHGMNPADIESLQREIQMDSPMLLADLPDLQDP
Chain of NAD(+) hydrolase SARM1 (Homo sapiens) (Q6SZW1 whole entry, looked up, the tested form may be a part): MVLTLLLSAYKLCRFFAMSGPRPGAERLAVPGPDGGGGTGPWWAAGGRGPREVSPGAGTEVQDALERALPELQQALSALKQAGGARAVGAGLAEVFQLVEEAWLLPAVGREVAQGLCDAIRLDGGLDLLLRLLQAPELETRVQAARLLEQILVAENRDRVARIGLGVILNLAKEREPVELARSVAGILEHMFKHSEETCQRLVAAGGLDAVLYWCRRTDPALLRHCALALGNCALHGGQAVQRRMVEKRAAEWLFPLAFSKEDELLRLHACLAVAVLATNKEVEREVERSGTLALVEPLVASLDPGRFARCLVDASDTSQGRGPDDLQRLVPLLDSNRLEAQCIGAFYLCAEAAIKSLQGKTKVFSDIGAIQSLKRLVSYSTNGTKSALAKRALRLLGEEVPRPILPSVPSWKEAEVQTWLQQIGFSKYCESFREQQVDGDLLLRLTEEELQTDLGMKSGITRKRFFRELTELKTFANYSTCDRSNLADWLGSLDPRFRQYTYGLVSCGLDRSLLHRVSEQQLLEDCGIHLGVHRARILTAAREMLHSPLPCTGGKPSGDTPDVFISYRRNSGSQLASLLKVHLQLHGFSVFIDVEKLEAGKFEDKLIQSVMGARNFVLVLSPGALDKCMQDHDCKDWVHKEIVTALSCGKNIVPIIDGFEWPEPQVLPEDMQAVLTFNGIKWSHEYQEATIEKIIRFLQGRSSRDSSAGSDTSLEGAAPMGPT

As to `Nc1nc2ncc(CNc3ccc(C(=O)N[C@@H](CCC(=O)O)C(=O)O)cc3)nc2c(=O)[nH]1`, the nuclear beta-catenin stimulation in [1] (at 10 µM) was 0.8% (inactive); in experiment [1] (stimulation, at 2 µM) it was 0.5%. For the same molecule, in [2], the insulin secretion stimulation was 2.4% (inactive). Also, in [3], the viability decrease was -64.4% (inactive). Further, the tube area decrease in [4] was 16.7% (inactive). The GLP1 secretion stimulation in experiment [5] was -1.5% (inactive). In [6], the inhibition of viability is -2.33% (inactive). Moreover, the viability decrease (inhibition) in [7] is 6.4% (inactive); in experiment [8], -8.5% (inactive). In addition, in experiment [9], the inhibition (commonly the drop in the measured response relative to a control, in per cent) was -0.853% (inactive). For the same molecule, the fold change in experiment [10] (setting [15]) was 0.937 (inactive) and 0.906 (inactive) and 0.91 (inactive); in experiment [10] (setting [16]) it was 1.68 and 0.997 and 3.41. In addition, the cell count in [10] (setting [17]) was 10800 and 8990 and 11200; in experiment [10] (setting [18]), 11600 and 9920 and 12300. Besides, the z-score was 0.332 (inactive) in [11] (setting [19]) and -0.293 in experiment [11] (setting [20]). Besides, the remaining NAD in experiment [12] is 10 nM (inactive). In addition, the luciferase signal in [13] was 188 AU (inactive). The log fold change Tl+ flux in the experiment with F380Y is -0.0861 (inactive); in the experiment on F380Y/beta2Delta, -0.000783 (inactive); in experiment [14], -0.00611 (inactive); with R275C, -0.0335 (inactive); with R275C/beta1, 0.00862 (inactive); in the experiment with R275C/beta2Delta, 0.0304 (inactive).
Consider `CC(=O)[C@H]1CC[C@H]2[C@@H]3C[C@H](C)C4=CC(=O)CC[C@]4(C)[C@H]3[C@@H](O)C[C@]12C`, for which the nuclear beta-catenin stimulation in experiment [1] (at 10 µM) was 0.3% (inactive); in experiment [1] (stimulation, at 2 µM), -0.3%. The insulin secretion stimulation in experiment [2] is 0% (inactive). Further, the viability decrease in experiment [3] is -48.8% (inactive). In experiment [4], the tube area decrease is 13.8% (inactive). For the same molecule, the GLP1 secretion stimulation in experiment [5] was 0.4% (inactive). Moreover, in [6], the inhibition of viability was 14.4% (inactive). Moreover, the viability decrease (inhibition) in experiment [7] was 11.1% (inactive); in experiment [8] it was -5.4% (inactive). Besides, the inhibition in experiment [9] is -11.2% (inactive). Further, the fold change in experiment [10] (setting [15]) is 0.951 (inactive) and 0.798 (inactive); in [10] (setting [16]), 1.06 and 1.54. Also, the cell count in experiment [10] (setting [17]) is 6580 and 6920; in experiment [10] (setting [18]), 6920 and 8680. The z-score in experiment [11] (setting [19]) is 0.756 (inactive); in experiment [11] (setting [20]) it was 1.33. Besides, the remaining NAD in experiment [12] was 10 nM (inactive). The luciferase signal in [13] is 84 AU (inactive). In addition, the log fold change Tl+ flux was -0.0207 (inactive) in the experiment with F380Y; -0.0669 (inactive) in the experiment with F380Y/beta2Delta; -0.019 (inactive) in [14]; -0.0356 (inactive) in the experiment on R275C; 0.0813 (inactive) with R275C/beta1; 0.0373 (inactive) in the experiment with R275C/beta2Delta.
Turning to `O[C@@H](c1cc(C(F)(F)F)nc2c(C(F)(F)F)cccc12)[C@H]1CCCCN1`, the nuclear beta-catenin stimulation is 45% (active) in experiment [1] (at 10 µM) and 3.3% in experiment [1] (stimulation, at 2 µM). For the same molecule, the insulin secretion stimulation in experiment [2] is 6.3% (inactive). Moreover, the viability decrease in experiment [3] was 99.1% (active). Also, the tube area decrease in experiment [4] is 108% (active). Besides, in experiment [5], the GLP1 secretion stimulation is -1.8% (inactive). The inhibition of viability in [6] is 99% (active). The values for the viability decrease (inhibition) in experiment [7] and in experiment [8] were 102% (active) and 101% (active), respectively. In addition, the inhibition in experiment [9] is 5.27% (inactive). For the same molecule, the fold change in experiment [10] (setting [15]) is 1.59 (inactive); in experiment [10] (setting [16]) it was 0.276. The results for the cell count in experiment [10] (setting [17]) and in experiment [10] (setting [18]) were 950 and 597, respectively. For the same molecule, the remaining NAD in experiment [12] is 10 nM (inactive). In addition, the luciferase signal in experiment [13] is 64 AU (inactive). Further, the log fold change Tl+ flux with F380Y is 0.333 (active); with F380Y/beta2Delta it was 0.541 (active); in experiment [14] it was 0.167 (active); in the experiment on R275C, 0.256 (active); with R275C/beta1, 0.641 (active); in the experiment on R275C/beta2Delta it was 0.366 (active).
